Consider eight molecules from ChEMBL document CHEMBL3988442, “University of Dundee, Small-Polar-MMV Screening Library” (2021).

For some of these results: Measured potencies and affinities stand elsewhere.

Design in all cases: scale not given: direction of the effect not stated beside the values
In test [1] the target is Protein translocase subunit SecA (Escherichia coli (strain K12)) (UniProt P10408). The experiment in a line: Assay to Identify E. coli SecA ATPase Inhibitors. The class given is functional. Particulars: 30 µM.
Test [2] concerns the target T1, Ubiquitin-activating enzyme e1, putative (Leishmania donovani (strain BPK282A1)) (UniProt E9BSI1).
T1 sequence (whole entry): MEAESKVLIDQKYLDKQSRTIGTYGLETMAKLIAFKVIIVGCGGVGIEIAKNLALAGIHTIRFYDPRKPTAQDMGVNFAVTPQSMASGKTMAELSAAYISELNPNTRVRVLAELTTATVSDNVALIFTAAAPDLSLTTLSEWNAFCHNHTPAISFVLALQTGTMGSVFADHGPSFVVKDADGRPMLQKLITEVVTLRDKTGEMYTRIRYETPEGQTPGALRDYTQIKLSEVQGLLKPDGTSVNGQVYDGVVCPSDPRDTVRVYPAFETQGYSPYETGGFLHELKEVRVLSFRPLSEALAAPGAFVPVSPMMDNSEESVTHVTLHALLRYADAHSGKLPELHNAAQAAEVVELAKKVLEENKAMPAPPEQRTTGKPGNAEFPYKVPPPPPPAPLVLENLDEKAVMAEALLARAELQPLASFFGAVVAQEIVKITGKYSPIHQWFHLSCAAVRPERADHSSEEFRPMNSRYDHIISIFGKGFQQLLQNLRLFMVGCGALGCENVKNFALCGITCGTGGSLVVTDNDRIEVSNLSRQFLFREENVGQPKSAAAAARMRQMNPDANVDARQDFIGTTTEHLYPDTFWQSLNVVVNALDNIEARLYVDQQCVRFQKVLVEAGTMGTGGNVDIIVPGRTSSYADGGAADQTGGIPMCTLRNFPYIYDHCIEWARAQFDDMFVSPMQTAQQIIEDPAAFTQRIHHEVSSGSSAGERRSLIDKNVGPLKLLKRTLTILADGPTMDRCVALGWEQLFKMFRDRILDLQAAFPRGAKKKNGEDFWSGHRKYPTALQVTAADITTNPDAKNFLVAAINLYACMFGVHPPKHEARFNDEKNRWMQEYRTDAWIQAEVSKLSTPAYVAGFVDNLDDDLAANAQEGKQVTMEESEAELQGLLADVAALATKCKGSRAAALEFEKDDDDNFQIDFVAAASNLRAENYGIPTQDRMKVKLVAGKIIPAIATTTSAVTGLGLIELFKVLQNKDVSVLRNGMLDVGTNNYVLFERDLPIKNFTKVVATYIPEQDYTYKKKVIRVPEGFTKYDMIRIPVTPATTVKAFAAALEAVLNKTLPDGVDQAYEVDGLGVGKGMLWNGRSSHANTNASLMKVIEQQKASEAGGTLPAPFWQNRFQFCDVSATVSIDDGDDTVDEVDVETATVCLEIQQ
As to the kind of experiment: Leishmania donovani Ubiquitin Activating Enzyme (LdE1). The class given is functional. Particulars: 30 µM.

Test [3] addresses AMP-activated protein kinase, AMPK (Homo sapiens) (UniProt P54646+O43741+P54619+Q9UGJ0+Q9Y478+Q13131+Q9UGI9). The experiment in a line: AMP-dependent Kinase enzyme assay. An in vitro enzyme assay that detects ADP turnover that is directly proportional to AMPK activity. This uses naive AMPK that is activated during the assay with MK-8722. Type of test: functional. Particulars: 30 µM.

For test [4], the target named is Sialic acid-binding Ig-like lectin 9 (Homo sapiens) (UniProt Q9Y336). As to the kind of experiment: Hs-Siglec9 ALPHAscreen SOP 20170721. The settings on record: 10 µM.
The test system of the next test is Trypanosoma cruzi. As to the kind of experiment: Trypanosoma cruzi phosphomannomutase and mannose-1-phosphate guanylyltransferase assay. The class given is functional. Particulars: 10 µM.
The target in test [5] is T2, Arginase-2, mitochondrial (Homo sapiens) (UniProt P78540).
T2 sequence (whole entry): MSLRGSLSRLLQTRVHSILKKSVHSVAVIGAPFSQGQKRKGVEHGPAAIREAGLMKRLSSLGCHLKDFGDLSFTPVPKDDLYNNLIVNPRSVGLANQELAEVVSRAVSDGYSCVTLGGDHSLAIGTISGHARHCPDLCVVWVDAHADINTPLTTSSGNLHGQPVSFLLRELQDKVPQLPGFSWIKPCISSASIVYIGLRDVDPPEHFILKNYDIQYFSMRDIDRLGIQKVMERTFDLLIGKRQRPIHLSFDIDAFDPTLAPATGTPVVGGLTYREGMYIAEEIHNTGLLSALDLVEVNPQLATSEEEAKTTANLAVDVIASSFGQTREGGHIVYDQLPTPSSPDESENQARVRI
The experiment in a line: in vitro enzyme assay to detect the production of urea directly proportional to the activity of Arginase II. Further: in the data most compounds retested in dose-response had high values. Type of test: functional. The settings on record: 33.3 µM.

The target of test [6] is T3, Proteasome subunit beta (Trypanosoma cruzi) (UniProt O96673).
T3 sequence (whole entry): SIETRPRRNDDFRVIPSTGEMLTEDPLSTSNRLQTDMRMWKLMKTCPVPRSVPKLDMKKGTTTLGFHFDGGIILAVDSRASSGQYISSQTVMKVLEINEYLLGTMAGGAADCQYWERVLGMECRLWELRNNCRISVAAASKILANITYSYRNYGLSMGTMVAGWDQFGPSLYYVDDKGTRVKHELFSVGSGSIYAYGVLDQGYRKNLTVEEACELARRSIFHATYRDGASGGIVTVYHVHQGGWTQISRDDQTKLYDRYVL
As to the kind of experiment: Trypanosoma cruzi proteasome chymotrypsin-like activity (TcProtChymo) assay. Further: in the data most compounds retested in dose-response had high values. The class given is functional. The settings on record: 9.37 µM.

The species entered for the next test is Homo sapiens. As to the kind of experiment: To identify inhibition of the IFN signalling (Jak-Stat) pathway via expression of an eGFP reporter gene under the control of an IFN-stimulated response element (ISRE) containing MxA promoter. The class given is functional. Particulars: 30 µM.
In test [7] the target is T4, Tyrosyl-tRNA synthetase, putative (Trypanosoma cruzi (strain CL Brener)) (UniProt Q4DSP6).
T4 sequence (whole entry): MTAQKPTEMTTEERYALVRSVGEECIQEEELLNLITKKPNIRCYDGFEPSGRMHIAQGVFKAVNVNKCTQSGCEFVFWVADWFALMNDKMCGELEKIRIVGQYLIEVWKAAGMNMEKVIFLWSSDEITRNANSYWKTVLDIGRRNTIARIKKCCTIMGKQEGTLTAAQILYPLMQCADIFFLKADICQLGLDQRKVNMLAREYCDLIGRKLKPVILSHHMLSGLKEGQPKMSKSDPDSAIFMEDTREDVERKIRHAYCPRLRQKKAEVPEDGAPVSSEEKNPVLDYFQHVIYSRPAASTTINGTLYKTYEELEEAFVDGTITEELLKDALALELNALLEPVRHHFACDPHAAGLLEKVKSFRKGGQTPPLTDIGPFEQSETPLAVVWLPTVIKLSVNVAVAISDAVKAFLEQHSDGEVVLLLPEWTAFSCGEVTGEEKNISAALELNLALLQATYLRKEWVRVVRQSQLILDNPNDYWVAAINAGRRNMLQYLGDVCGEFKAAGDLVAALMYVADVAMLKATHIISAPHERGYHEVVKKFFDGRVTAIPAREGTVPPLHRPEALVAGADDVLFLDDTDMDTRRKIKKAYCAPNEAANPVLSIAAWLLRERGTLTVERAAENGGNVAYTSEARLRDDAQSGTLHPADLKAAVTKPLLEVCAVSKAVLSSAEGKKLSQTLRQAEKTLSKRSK
As to the kind of experiment: Trypanosoma cruzi tyrosyl tRNA synthetase (TcYRS) _High Tyrosine SOP. Further: in the data most compounds retested in dose-response had high values. Type of test: functional. Particulars: 30 µM.

For test [8], the target named is T4, Tyrosyl-tRNA synthetase, putative (Trypanosoma cruzi (strain CL Brener)). As to the kind of experiment: Trypanosoma cruzi tyrosyl tRNA synthetase (TcYRS) SOP. Type of test: functional. The settings on record: 30 µM.
The target of test [9] is Chromo domain-containing protein 1 (Saccharomyces cerevisiae (strain ATCC 204508 / S288c) (Baker's yeast)) (UniProt P32657). As to the kind of experiment: ScCHD-1 Enzyme Inhibition Assay. Further: in the data most compounds retested in dose-response had high values. The class given is functional. Particulars: 30 µM.
Chain of Chromo domain-containing protein 1 (Saccharomyces cerevisiae (strain ATCC 204508 / S288c) (Baker's yeast)) (P32657 whole entry, the tested form may be a part): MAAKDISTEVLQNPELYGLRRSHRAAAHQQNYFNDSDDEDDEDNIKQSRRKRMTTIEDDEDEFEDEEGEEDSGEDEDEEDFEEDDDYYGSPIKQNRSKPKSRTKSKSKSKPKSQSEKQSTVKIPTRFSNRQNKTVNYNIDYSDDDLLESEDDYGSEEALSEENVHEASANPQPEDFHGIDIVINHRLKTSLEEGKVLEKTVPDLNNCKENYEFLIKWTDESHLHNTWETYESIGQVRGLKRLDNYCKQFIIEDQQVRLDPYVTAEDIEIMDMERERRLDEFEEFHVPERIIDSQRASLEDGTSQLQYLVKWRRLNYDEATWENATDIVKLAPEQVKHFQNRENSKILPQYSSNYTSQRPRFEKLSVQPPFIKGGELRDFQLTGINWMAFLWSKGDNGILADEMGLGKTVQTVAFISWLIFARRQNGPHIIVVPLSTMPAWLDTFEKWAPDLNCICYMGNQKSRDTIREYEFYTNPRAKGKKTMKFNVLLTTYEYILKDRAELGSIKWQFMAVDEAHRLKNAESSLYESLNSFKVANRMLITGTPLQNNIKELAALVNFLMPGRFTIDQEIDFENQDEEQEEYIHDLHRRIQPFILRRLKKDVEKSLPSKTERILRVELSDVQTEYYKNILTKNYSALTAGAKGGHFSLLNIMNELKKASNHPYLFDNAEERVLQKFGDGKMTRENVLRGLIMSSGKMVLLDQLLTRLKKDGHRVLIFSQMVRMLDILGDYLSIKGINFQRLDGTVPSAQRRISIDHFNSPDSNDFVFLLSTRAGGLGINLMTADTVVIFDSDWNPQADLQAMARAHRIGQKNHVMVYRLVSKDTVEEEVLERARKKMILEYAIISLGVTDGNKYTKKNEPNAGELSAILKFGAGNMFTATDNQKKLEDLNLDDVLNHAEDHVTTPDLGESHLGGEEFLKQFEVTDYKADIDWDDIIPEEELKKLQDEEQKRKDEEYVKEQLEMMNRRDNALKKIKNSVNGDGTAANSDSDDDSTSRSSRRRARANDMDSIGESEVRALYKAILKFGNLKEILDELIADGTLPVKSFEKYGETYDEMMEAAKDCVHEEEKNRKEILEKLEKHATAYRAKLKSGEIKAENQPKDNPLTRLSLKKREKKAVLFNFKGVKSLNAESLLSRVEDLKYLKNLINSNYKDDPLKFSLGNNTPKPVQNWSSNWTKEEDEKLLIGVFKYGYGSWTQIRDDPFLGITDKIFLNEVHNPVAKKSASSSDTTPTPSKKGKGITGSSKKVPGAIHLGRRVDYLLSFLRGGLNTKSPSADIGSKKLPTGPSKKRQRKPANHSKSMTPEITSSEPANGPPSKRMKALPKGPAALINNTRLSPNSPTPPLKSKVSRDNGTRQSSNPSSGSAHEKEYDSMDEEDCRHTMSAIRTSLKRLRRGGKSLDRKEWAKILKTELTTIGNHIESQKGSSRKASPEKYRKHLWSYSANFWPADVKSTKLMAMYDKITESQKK

Chain of Sialic acid-binding Ig-like lectin 9 (Homo sapiens) (Q9Y336 whole entry): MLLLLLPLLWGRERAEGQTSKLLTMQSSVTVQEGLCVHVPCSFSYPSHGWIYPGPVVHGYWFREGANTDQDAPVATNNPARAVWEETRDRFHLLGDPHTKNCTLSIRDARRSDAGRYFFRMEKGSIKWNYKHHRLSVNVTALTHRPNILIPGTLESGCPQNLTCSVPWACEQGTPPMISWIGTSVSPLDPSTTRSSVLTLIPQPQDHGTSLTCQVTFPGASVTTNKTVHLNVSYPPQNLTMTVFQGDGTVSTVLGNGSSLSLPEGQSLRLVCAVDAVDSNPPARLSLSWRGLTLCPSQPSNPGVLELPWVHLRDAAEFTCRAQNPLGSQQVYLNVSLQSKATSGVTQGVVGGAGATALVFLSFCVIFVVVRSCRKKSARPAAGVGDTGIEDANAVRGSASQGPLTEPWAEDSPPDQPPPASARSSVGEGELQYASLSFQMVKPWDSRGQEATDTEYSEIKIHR
Chain of Protein translocase subunit SecA (Escherichia coli (strain K12)) (P10408 whole entry): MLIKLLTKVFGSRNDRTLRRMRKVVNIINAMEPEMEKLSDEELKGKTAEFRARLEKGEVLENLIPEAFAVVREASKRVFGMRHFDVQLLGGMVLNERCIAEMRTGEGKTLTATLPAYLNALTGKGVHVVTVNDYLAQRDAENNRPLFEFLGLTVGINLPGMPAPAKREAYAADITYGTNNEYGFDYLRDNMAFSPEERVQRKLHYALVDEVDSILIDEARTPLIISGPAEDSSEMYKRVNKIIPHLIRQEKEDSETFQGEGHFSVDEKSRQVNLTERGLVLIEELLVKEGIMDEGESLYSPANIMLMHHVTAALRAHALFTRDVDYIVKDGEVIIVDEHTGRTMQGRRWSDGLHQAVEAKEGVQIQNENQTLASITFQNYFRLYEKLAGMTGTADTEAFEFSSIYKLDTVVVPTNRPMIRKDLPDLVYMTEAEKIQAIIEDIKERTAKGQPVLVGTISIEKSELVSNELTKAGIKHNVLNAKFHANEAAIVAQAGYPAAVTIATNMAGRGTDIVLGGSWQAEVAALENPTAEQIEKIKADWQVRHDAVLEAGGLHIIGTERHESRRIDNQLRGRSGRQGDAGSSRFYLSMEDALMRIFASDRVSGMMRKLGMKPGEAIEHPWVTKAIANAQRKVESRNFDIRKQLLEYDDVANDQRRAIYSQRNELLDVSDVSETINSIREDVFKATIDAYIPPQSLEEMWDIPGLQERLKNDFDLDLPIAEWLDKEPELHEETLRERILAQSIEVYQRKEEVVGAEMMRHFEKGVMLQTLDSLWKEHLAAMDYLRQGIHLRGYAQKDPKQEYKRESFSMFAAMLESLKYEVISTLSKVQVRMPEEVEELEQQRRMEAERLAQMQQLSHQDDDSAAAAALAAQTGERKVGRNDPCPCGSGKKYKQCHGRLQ

With `CN(C)C(=O)N1C[C@@H]2CC[C@H](C1)N(Cc1ccc3nsnc3c1)C2`, the Percent Effect is -2.91% in test [1]; -1.39% in test [2]; -8.41% in test [3]; -5.35% in test [4]; -2.04% in the test with Trypanosoma cruzi; 4.42% in [5]. Besides, the Percent Effect in test [6] was 13.2%; in the test listed under Homo sapiens, -11.8%; in test [7] it was 0%; in test [8], 2.56%; in test [9], -0.102%.

On to `COc1ccc(NC(=O)NC(C)(C)c2noc(C)n2)cc1`, for which the Percent Effect is -5.98% in [1]; 2.74% in test [2]; 9.96% in test [3]; -2.01% in test [4]; 0.979% with Trypanosoma cruzi; 5% in test [5]. Besides, the Percent Effect in test [6] was 13.5%; in the test filed under Homo sapiens it was 7.14%; in [7], 4.3%; in test [8], 12.5%; in [9], -1.95%.

As to `Cc1nc(CN2CCCn3c(nc(Cn4ccnc4)cc3=O)C2)cs1`, the Percent Effect was -3.95% in test [1]; 12% in [2]; 7.35% in test [3]; 0.752% in test [4]; -0.393% in the test with Trypanosoma cruzi; 1.23% in [5]. For the same molecule, the Percent Effect is 5.36% in test [6]; -26.2% in the test listed under Homo sapiens; -1.06% in test [7]; 0% in test [8]; -4.76% in [9].

For `CCC(CO)N(Cc1ccccn1)C(=O)c1ccc2c(c1)CCO2` (stereo not drawn), the Percent Effect in test [1] is -5.75%; in test [2], 10.7%; in test [3] it was -10.8%; in test [4], 36.5%; in the test with Trypanosoma cruzi, 7.89%; in test [5], 15.6%. The Percent Effect is 13.4% in test [6]; 12.5% in the test listed under Homo sapiens; 0.546% in test [7]; 16.1% in [8]; -5.21% in test [9].

As to `COCCNS(=O)(=O)c1cccc2c1CN(C(=O)c1ccccc1)CC2`, the Percent Effect in test [1] is -6.17%; in test [2], -4.17%; in test [3], 4.56%; in test [4] it was 0.0622%; with Trypanosoma cruzi, -1.65%; in [5] it was -2.21%. Also, the Percent Effect in test [6] is 4.39%; in the test listed under Homo sapiens, 34.9%; in test [7] it was -4.21%; in test [8] it was -10.3%; in test [9], 4.48%.

In the case of `O=C(NCCC1=CCCCC1)NCc1nnc2n1CCC2`, the Percent Effect was -2.33% in [1]; 15.8% in test [2]; 1.86% in test [3]; -11.8% in test [4]; -5.88% with Trypanosoma cruzi; 7.91% in test [5]. The Percent Effect in [6] was 6.18%; in the test listed under Homo sapiens, 7.88%; in test [7], 7.39%; in [8], 16.1%; in test [9], -8.65%.

For `Cc1cc(C(=O)N2CCCC(n3cncn3)C2)c(C)n1C1CC1` (stereo not drawn), the Percent Effect in [1] was -2.41%; in test [2] it was -3.8%; in test [3] it was 2.66%; in test [4], 1.98%; in the test with Trypanosoma cruzi, 1.54%; in test [5], 2.37%. Moreover, the Percent Effect in [6] was -1.54%; in the test listed under Homo sapiens, -3.71%; in test [7] it was 2.08%; in [8], 2.53%; in test [9] it was 11.1%.

In the case of `O=C(c1ccoc1)N1CC[C@@H]2O[C@H](COCc3ccccn3)CC[C@@H]21`, the Percent Effect was 4.07% in test [1]; 8.11% in test [2]; 2.6% in test [3]; -13.6% in test [4]; -3.42% in the test with Trypanosoma cruzi; 2.87% in test [5]. Further, the Percent Effect was 21.4% in [6]; 7.99% in the test listed under Homo sapiens; 2.16% in test [7]; 10.3% in test [8]; -3.84% in test [9].
